# Laboratory results reported in PMC4336329 (PLoS ONE, 2015).
# The campaign covered roughly 310,000 compounds. About 14,000 (4.5%) showed an effect of 50% or more. The effect is printed as a negative number. The sample holds strong results, similar compounds and a random draw of the others, so the mix is not that of the screen.
# Target: human ether-à-go-go-related gene (hERG) potassium channel (human, UniProt Q12809)
# Test: primary screen, population patch clamp on CHO cells stably expressing hERG; higher = less effect of the substance
# 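Also: peak tail current of the secondary pulse compared with the same well before compound.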
# Chain of human ether-à-go-go-related gene (hERG) potassium channel (Q12809 whole entry, looked up): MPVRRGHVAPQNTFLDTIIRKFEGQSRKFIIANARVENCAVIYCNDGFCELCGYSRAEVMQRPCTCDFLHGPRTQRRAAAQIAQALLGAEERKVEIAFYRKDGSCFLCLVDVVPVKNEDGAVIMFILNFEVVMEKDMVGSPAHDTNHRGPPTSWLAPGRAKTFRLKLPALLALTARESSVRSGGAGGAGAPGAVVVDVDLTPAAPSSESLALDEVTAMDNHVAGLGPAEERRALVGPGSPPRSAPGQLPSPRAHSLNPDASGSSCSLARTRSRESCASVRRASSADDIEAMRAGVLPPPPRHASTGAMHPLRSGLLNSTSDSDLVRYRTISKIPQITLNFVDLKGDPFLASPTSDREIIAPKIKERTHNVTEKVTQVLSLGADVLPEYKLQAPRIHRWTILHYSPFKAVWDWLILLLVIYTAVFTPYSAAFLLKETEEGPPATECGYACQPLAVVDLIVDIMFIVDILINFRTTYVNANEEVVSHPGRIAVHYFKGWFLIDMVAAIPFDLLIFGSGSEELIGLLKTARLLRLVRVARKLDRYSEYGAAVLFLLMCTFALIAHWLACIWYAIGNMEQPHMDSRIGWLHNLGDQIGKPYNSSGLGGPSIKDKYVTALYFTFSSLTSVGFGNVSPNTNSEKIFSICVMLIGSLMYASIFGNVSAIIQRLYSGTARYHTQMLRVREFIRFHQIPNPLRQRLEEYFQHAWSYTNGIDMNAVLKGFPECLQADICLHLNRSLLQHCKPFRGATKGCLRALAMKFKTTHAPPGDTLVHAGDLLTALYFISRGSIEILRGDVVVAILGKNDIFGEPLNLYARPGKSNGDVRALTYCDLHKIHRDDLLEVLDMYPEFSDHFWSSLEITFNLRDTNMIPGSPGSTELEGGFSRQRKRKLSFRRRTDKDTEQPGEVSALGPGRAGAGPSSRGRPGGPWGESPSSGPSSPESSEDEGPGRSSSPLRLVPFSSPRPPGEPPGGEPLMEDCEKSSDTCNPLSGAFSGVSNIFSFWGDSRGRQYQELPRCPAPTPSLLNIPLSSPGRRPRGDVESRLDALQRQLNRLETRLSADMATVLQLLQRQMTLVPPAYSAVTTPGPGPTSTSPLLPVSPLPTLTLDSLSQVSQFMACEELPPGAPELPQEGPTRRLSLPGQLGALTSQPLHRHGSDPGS
row,SMILES,"hERG current change (%, negative = inhibition) at 10uM [%]"
1,NC(=O)C1(NC(=O)[C@@H]2CC3(CC(c4cccc(NC(=O)[C@@H]5CCC(=O)N5)c4)=NO3)CN2C(=O)c2ccccc2)CC1 (stereo partly shown),1.96
2,O=C(NCc1cccs1)C(=O)NCC1OCCCN1S(=O)(=O)c1cccs1 (stereo not shown),-15.3
3,Cc1cccc(C(=O)N/C(=C\c2ccco2)C(=O)N2CCCC2)c1,-18.6
4,Cc1cc(N2CCN(C)CC2)nc2ccc(NC(=O)c3ccc4c(c3)OCO4)cc12,-62.2
5,COC(=O)C(NC(=O)c1ccco1)(Nc1nc(C2CC2)cs1)C(F)(F)F (stereo not shown),11.7
6,CCC(C(=O)Nc1ccccc1OC)n1c(C(=O)OC)cc2ccsc21 (stereo not shown),-11.3
7,Cc1oc(-c2cccc(Cl)c2)nc1CN1CCC(C(=O)NCCCN2CC(C)CC(C)C2)CC1 (stereo not shown),-21.4
8,CCn1c(/C=C/c2c[nH]c3ccccc23)nc2ccccc2c1=O,20.5
9,O=C(NCC1CCCO1)c1ccc(S(=O)(=O)N2CCC(c3nc4ccc(Cl)cc4[nH]3)CC2)cc1 (stereo not shown),-18
10,COc1ccccc1N1CCN(C(CNS(=O)(=O)c2ccc(C)cc2)c2cccnc2)CC1 (stereo not shown),-38.9
11,O=C(COC(=O)CNC(=O)c1ccccc1F)Nc1ncc(Cl)cc1Cl,-3.8
12,COc1cc2[nH]c(=O)c(C(=O)NCCCN3CCOCC3)c(O)c2cc1OC.Cl,9.48
13,O=C(Nc1nccs1)c1nc(-c2ccccc2)n(-c2ccccc2)n1,6.62
14,CN1CCN(c2ccc([N+](=O)[O-])cc2NC(=O)c2ccccc2Cl)CC1,-71.1
15,COCCNS(=O)(=O)c1cc(C(=O)O)ccc1OC,15.9
16,CCOC(=O)N1CCN(CC(O)COC2CC(C)CCC2C(C)C)CC1.Cl (stereo not shown),-33.1
17,Cc1ccc(C(=O)N2CCC(C)CC2)cc1C,8.09
18,CN(c1ccccc1)S(=O)(=O)c1ccc(C(=O)NCC(c2ccco2)N2CCCCC2)cc1 (stereo not shown),-12.1
19,CCn1c(SCC(=O)Nc2ccccc2C)nc2nc3c(cc2c1=O)COC(C)(C)C3,-21.4
20,O=C(c1cccc(S(=O)(=O)Nc2ccccc2F)c1)N1CCN(c2ccccc2F)CC1,-21.5
21,O=C(O)CCC(=O)N1N=C(c2ccc(Br)cc2)CC1c1ccc(Br)cc1 (stereo not shown),20.6
22,Cc1cc(OCc2cc(C(=O)NCc3cc(C(C)C)no3)no2)cc(C)c1Cl,9.79

row,SMILES,"hERG current change (%, negative = inhibition) at 10uM [%]"
1,CC1CCN(C(=O)C2CCCN(S(=O)(=O)c3cccc4nsnc34)C2)CC1 (stereo not shown),-27.8
2,CNC(=O)c1c(N)sc2c1CCCCC2,-3.16
3,CCCCC1C(=O)N(c2ccccc2)N(c2ccc(O)cc2)C1=O (stereo not shown),-9
4,COc1cc([C@@H]2C[C@H]3CN(c4ccccc4)C(=O)[C@]34CCCN24)cc(OC)c1OC,-32
5,CC(C)Oc1ccc(C(=O)CCN2CCCCC2)cc1,-20.9
6,Cc1nnc(NC(=O)C2=COCCO2)s1,7.13
7,S=c1[nH]nc(-c2ccncc2)n1/N=C/C=C/c1ccccc1,8.71
8,COc1ccc(C2C=C(c3ccc(Cl)cc3)Nc3nc(NC(C)=O)nn32)cc1 (stereo not shown),-39.7
9,COc1cccc(OCC(O)CN2CCc3ccccc3C2)c1.Cl (stereo not shown),-71.1
10,CC(Sc1nnc(C2CC2)n1C1CC1)C(=O)Nc1cccc(S(=O)(=O)N(C)C)c1 (stereo not shown),-19.5
11,CCCC[n+]1ccn(C2=C([O-])c3ccccc3C(=O)/C2=N\S(=O)(=O)c2ccc(Br)cc2)c1,-20.7
12,COc1ccc(Cn2c(C(F)(F)F)ccc(C(N)=O)c2=O)cc1,1.62
13,O=C(c1ccc(Cl)cc1)N1CCN(CCOc2ccccc2)CC1,-60.1
14,COC(=O)c1cc(S(=O)(=O)N2CCN(c3ccccc3)CC2)c[nH]1,7.6
15,CCN(CC)CCNC(=O)COc1ccc(OC)cc1.Cl,-9.07
16,Cc1ccc(NC(=O)CSc2nc(=O)n(CCCN(C)C)c3c2CCC3)c(C)c1,-50.6
17,COC(=O)C1CCN(C(=O)COC(=O)c2ccc(=O)n(Cc3ccccc3)n2)CC1,-4.78
18,COc1ccc2cc1Oc1ccc(cc1)C[C@H]1c3cc(c(OC)cc3CCN1C)Oc1c(OC)c(OC)cc3c1[C@H](C2)N(C)CC3,-37.4
19,CCOC(=O)C1(CCOc2ccccc2)CCN(C(C)CSC)CC1 (stereo not shown),-55.3
20,Cc1ccc(O)c(NC(=O)C2CC(c3ccc(F)cc3)=NO2)c1 (stereo not shown),-3.98
21,CCCc1ccc2oc(C(=O)N(Cc3ccncc3)CC3CCCO3)c(C)c2c1 (stereo not shown),-71.6
22,O=C(COc1ccccc1)NCCSCc1ccc(Cl)cc1,-12.6

row,SMILES,"hERG current change (%, negative = inhibition) at 10uM [%]"
1,Cc1ccc(-c2cn(-c3ccc(OC(F)F)cc3)c3[n+]2CCCCC3)cc1.[Br-],-61.6
2,N/C(=N\OC(=O)Nc1ccccc1)c1ncc([N+](=O)[O-])s1,-2.31
3,C=CCn1c(COc2ccccc2)nnc1SC(C)C(=O)N/N=C/c1cc(Cl)ccc1O (stereo not shown),0.335
4,BrC(=C\c1ccccc1)/C=N/Nc1ccc2nncn2n1,-21.6
5,Cn1c(=O)cc(SCC(=O)NCc2ccc(F)cc2)c2ccccc21,-17.4
6,Cc1cc(C)c2[nH]c(=O)c(CN(Cc3cccs3)C(=S)NCc3ccco3)cc2c1,-15.7
7,O=C1CCN(CCc2ccccc2)CCN1CCO,-4.16
8,Cc1ccc(S(=O)(=O)Nc2cccc3cccnc23)cc1,-12.1
9,COc1ccc(CCN(C)C(=O)C2CCN(Cc3ccc(C)cc3)CC2)cc1OC.O=C(O)C(=O)O,-60.8
10,Cc1cccc(NC(=O)CSCC(=O)Nc2ccccc2N2CCCC2)c1,-90
11,CC1CCN(S(=O)(=O)c2ccc3ncn(CC(=O)N(C)Cc4ccccc4)c(=O)c3c2)CC1,-61.7
12,FC(F)(F)c1cccc(N2Cc3ccccc3C2)c1,6.28
13,CC(/C=N/Nc1ccc2nncn2n1)=C\c1ccccc1,-51.8
14,CC(OC(=O)c1ccccc1NCc1ccco1)C(=O)Nc1ncc(Cl)cc1Cl (stereo not shown),2.95
15,O=C(NNC(=O)C1CC(=O)N(Cc2ccccc2)C1)c1ccc(F)cc1 (stereo not shown),2.46
16,COC(=O)c1ccc(C(=O)OC)c(NC(=S)N2CCN(C)CC2)c1,20.4
17,N#CC1=C(Nc2ccccc2)SC=C(c2ccc(F)cc2)N=C1N1CCOCC1,-10.8
18,CC(=O)c1ccc(NC(=O)C2CCCN(c3ncnc4c3nc3n4CCCCC3)C2)cc1 (stereo not shown),-24.1
19,O=C(CNC(=O)c1ccccc1)OCc1cccc(Br)c1,-17.8
20,CC(C)CCn1c(N2CCC(C(N)=O)CC2)nc2c1c(=O)[nH]c(=O)n2C,11.1
21,Cc1ccc(-c2c(C(=O)NCc3ccc(F)cc3)oc(=O)c3ccccc23)cc1,-13
22,Cc1cc(C)nc(NS(=O)(=O)c2ccc(NC(=O)CCN3C(=O)c4ccccc4C3=O)cc2)n1,3.74

row,SMILES,"hERG current change (%, negative = inhibition) at 10uM [%]"
1,Nn1c(COc2ccccc2F)nnc1SCC(=O)NC1CC1,0.387
2,CC(=O)NC(CC(=O)O)c1ccc(F)cc1 (stereo not shown),0.22
3,CCC1CCCCN1CCCNC(=O)CNC(=O)c1nn(-c2ccc(OC)c(Cl)c2)c(=O)c2ccccc12 (stereo not shown),-39.4
4,CS(=O)(=O)NNC(=O)Cn1nnc(-c2cc(C(F)(F)F)cc(C(F)(F)F)c2)n1,19.7
5,COc1cccc(NC(=O)c2ccc(CN3CCN(c4ccccc4)CC3)cc2)c1,-48.8
6,O=[N+]([O-])c1ccc(N2CCCCC2)c(Cl)c1N1CCCCC1,3.77
7,C#CCOCCOCCOCCNc1nc(N2CCN(C(=O)[C@H](Cc3ccc(O)cc3)n3cc([C@@H](N)C(C)CC)nn3)CC2)nc(N2CCN(C(=O)[C@H](CCCCN)n3cc([C@@H](N)CC(C)C)nn3)CC2)n1.Cl (stereo partly shown),6.05
8,C=C(c1ccccc1)P(=O)(O)O,17.8
9,COc1ccc([N+](=O)[O-])cc1NC(=O)CSCc1ccccc1C,-7.85
10,Nc1nc(CN2CCN(c3ccccn3)CC2)nc(Nc2ccc(F)cc2)n1,-67.4
11,Cc1ccc(C2(c3noc(CN4CCC(c5ccncc5)CC4)n3)CCCC2)cc1,-55.5
12,O=C(O)c1ccc(Cl)c2c1C1C=CCC1C(c1ccccn1)N2 (stereo not shown),7.76
13,COc1ccc(C2C(C(=O)N3CCC(C(N)=O)CC3)CC(=O)N2c2ccc(OC)cc2)cc1 (stereo not shown),-1.19
14,C=CCn1c(COc2ccc(Cl)cc2)nnc1SCC(=O)NCC(=O)OCC,-31.4
15,O=C(NCc1ccccc1)/C(=C/c1ccc([N+](=O)[O-])cc1)NC(=O)c1ccco1,-62.7
16,CCc1cccc(NC(=O)C2CCCN2S(=O)(=O)c2ccc3c(c2)n(C)c(=O)c(=O)n3C)c1 (stereo not shown),-9.62
17,CCN(CC)CCCn1c2c(c(SCC(=O)N3CCc4ccccc43)nc1=O)CCC2,-78.6
18,O=C(CCCOC(=O)c1ccc(O)cc1O)c1ccc(F)cc1,-11.6
19,Cc1nn(-c2ccccc2)c(Cl)c1/C=N/Nc1ccc(Cl)c(C(=O)O)c1,21.3
20,CC(C)Cn1c(N)c(C(=O)COC(=O)[C@H](C)NC(=O)c2ccccc2Cl)c(=O)n(C)c1=O,-53.1
21,Cc1ccc(-c2nc(C#N)c(N3CCC(C)CC3)o2)cc1,17.5
22,CN(C)CCn1c(C(=O)O)cc2ccccc21.Cl,14.6
